The results in this text go back to PubChem BioAssay (NCATS).

Inconclusive results are not listed. Where a call stands in place of a potency, no number is given. Active and inactive are the calls of the source. Calls follow the shape of the dose curve; as a rule, active = well fitted curve in the direction sought with a large enough effect in the repeat runs; inconclusive = weak or mixed curves; inactive = no such curve, though single readings can be large; an effect the other way counts as inactive or inconclusive.
Also: nearly all actives have a fitted effect of over 55% in size.
Potency is read from the fitted curve at half-maximal effect.

Chain of Cytochrome P450 2C9 (Homo sapiens) (P11712 whole entry, looked up): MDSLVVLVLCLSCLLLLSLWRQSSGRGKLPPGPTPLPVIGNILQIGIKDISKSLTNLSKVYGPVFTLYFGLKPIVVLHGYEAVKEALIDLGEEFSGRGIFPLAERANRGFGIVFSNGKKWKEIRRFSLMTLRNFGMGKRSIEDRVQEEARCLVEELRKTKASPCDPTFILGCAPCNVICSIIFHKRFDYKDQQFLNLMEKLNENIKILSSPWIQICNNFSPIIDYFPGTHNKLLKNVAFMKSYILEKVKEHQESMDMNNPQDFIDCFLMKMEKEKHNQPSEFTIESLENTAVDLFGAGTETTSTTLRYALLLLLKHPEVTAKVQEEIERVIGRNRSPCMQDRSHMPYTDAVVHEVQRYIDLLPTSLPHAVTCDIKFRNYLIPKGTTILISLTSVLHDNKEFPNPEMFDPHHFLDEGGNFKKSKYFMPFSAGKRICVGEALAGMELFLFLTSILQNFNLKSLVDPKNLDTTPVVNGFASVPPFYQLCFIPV
Chain of Cytochrome P450 2D6 (Homo sapiens) (P10635 whole entry, looked up): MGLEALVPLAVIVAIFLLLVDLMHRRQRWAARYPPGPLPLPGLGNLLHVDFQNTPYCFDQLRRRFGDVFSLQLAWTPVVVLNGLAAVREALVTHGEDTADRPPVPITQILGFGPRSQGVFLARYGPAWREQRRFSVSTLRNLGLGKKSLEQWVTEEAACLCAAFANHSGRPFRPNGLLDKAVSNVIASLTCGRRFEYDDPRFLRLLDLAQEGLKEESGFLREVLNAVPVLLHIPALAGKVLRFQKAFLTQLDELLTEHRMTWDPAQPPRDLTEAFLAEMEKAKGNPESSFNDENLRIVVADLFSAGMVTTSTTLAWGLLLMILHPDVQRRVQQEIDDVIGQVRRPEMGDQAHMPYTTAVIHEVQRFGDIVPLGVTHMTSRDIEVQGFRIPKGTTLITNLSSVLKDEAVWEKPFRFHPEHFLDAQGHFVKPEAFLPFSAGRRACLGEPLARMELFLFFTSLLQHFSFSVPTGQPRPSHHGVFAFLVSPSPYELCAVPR

One test concerns the target Cytochrome P450 2D6 (Homo sapiens) (UniProt P10635). Briefly: Cytochrome P450 family 2 subfamily D member 6 (CYP2D6) small molecule antagonists: luciferase biochemical (cell-free) qHTS assay (AID 1645840). The note with it: P450-Glo CYP2D6 enzyme, luciferin luminescence, 1 h; series mostly up to 57.4 µM. A digest of the protocol:
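P450-Glo luminescent screen: recombinant CYP2D6 enzyme–proluciferin substrate mix preincubated with compound 10 min at room temperature, then NADPH regeneration added for 1 h at room temperature. Detection reagent added for 20 min; luciferin light read as relative luminescence units.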
Background: qHTS replaces the single test concentration by a dilution series.
Regarding `CO[C@@H](Cc1ccc(OCCc2nc(-c3ccccc3)oc2C)c2ccsc12)C(=O)O`, the Potency entry is “inactive”.
Still for that read-out and setting: with `CC1(C)CC(=O)N(CCCCN2CCN(c3ncccn3)CC2)C(=O)C1` the entry was “inactive”.
Still for that read-out and setting: under `COc1cc(NC(=O)c2ccccn2)ccc1Cl` stands 23.9 µM (active); under `CC(C)Nc1cc(-c2c[nH]c(C(=O)N[C@H](CO)c3cccc(Cl)c3)c2)c(Cl)cn1`, 19 µM (active); under `Cc1nn(C)c(COc2ccc(N3CCN(S(=O)(=O)N(C)C)CC3)cc2)c1-c1cccc2c(CCCOc3cccc4ccccc34)c(C(=O)O)n(CCN3CCOCC3)c12`, “inactive”.
On to `Cc1nc2c(-c3cnc(N)nc3)nc(N3CCOCC3)nc2n1C(C)C`, for which the Potency entry is “inactive”.
With `CON(C)C(=O)N1N=C(c2cc(F)ccc2F)S[C@@]1(CCCN)c1ccccc1`, the Potency is 19 µM (active).
Same read-out and setting: with `CNC(=O)O[C@H]1COc2ccc(N3CCN(C4COC4)CC3)cc2[C@@H]1NC(=O)c1ccc(F)cc1` the entry was “inactive”; with `O=C(COc1ccc(Cl)cc1)NC1CCC(NC(=O)COc2ccc(Cl)cc2)CC1` (configuration not stated), “inactive”.
In the case of `C[C@H]1CN(C[C@H](Cc2ccccc2)C(=O)NCC(=O)O)CC[C@@]1(C)c1cccc(O)c1`, the Potency entry is “inactive”.
On the same count and under the same terms, under `CCCCNC(=O)[C@@H]1Cc2ccccc2N1C(=O)[C@@H](N)CC` stands “inactive”; under `COc1ccc(C)c2sc(NC(=O)c3ccncc3)nc12`, 6.74 µM (active).

The next test concerns the target Cytochrome P450 2C9 (Homo sapiens) (UniProt P11712). Briefly: Cytochrome P450 family 2 subfamily C member 9 (CYP2C9) small molecule antagonists: luciferase biochemical (cell-free) qHTS assay (AID 1645842). The note with it: P450-Glo CYP2C9 enzyme assay, luciferin luminescence; series mostly up to 57.4 µM. Summed up: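 Luminescence, after 20 min with luciferin detection reagent, reflected CYP2C9 turnover during a 1 h NADPH-driven reaction at 37C. Enzyme-substrate mix contained 0.4% bovine serum albumin and was preincubated with compound 10 min at room temperature.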
With `COc1ccc2cc(OCC3(C(=O)O)CN(C(=O)c4ccc(F)cc4)C3)ccc2c1`, the Potency was 16.9 µM (active).
Still for that read-out and setting: under `CO[C@@H]1COCC[C@@H]1N[C@@H]1CC[C@@](C(=O)N2CCc3ncc(C(F)(F)F)cc3C2)(C(C)C)C1` stands “inactive”; under `CN(C)C/C=C/C(=O)Nc1ccc(C(=O)Nc2cccc(Nc3ncc(Cl)c(-c4c[nH]c5ccccc45)n3)c2)cc1`, 7.56 µM (active); under `CC1(C)C(=O)C(C)(C)c2cc(C(=O)Nc3ccc(C(=O)O)cc3)ccc21`, “inactive”.
As to `O=C(c1ccccn1)c1cnn2c(-c3ccncc3)ccnc12`, the Potency was 12 µM (active).
`O=C1NC(=Nc2ccccc2F)S/C1=C\c1ccc(C(=O)O)cc1`: the Potency was 10.7 µM (active).
With `CNC(=O)COC(=O)NCCC1CCN(c2cccc(C)n2)CC1`, the Potency result was “inactive”.
For the compound `CNC(=O)c1ccc(Nc2ncc(C(F)(F)F)c(NCc3nccnc3N(C)S(C)(=O)=O)n2)cc1`, the Potency was 3.79 µM (active).
As for `C=C1CC[C@@H]2[C@](C)(CO)[C@H](O)CC[C@@]2(C)[C@@H]1C/C=C1/C(=O)OC[C@H]1O`, the Potency result is “inactive”.
Take `O=c1c2cccnc2n(-c2cccc([N+](=O)[O-])c2)c(=O)n1Cc1ccncc1`: the Potency was 0.268 µM (active).
As for `NS(=O)(=O)OC[C@@H]1C[C@@H](n2ccc3c(N[C@H]4CCc5ccccc54)ncnc32)C[C@@H]1O`, the Potency was 21.3 µM (active).
`N[C@@H](CC(=O)N1CCn2c(nnc2C(F)(F)F)C1)Cc1[nH]nc2c(F)c(F)ccc12`: the Potency result is “inactive”.
Consider `CCOC(=O)[C@H](CCc1ccccc1)CC1(C(=O)N[C@H]2CCc3ccccc3N(CC(=O)O)C2=O)CCCC1`, for which the Potency result was “inactive”.
As for `O=C(O)c1n[nH]c2c1C[C@H]1C[C@@H]21`, the Potency result was “inactive”.
As for `Cc1cc(N2CCCCC2)nc2ccccc12`, the Potency result was “inactive”.
Same read-out and setting: under `CCNC(=O)[C@H]1O[C@H](n2cnc3c(NCC(c4ccccc4)c4ccccc4)nc(C(=O)NCCNC(=O)NC4CCN(c5ccccn5)CC4)nc32)[C@H](O)[C@@H]1O` stands 3.79 µM (active); under `CCc1c(CC(N)=O)c2cc(OCCCP(=O)(O)O)ccc2n1Cc1ccccc1`, “inactive”.
For the compound `CN(C)c1cccc(-c2c3c(=O)n(-c4ccccc4Cl)[nH]c3cc(=O)n2C)c1`, the Potency is 5.35 µM (active).
On to `Cc1cc(C)c(S(=O)(=O)N(Cc2ccc(-c3cccc(S(C)(=O)=O)c3)cc2)Cc2ccc(C(F)(F)F)o2)c(C)c1`, for which the Potency was 0.268 µM (active).
Turning to `CC1(C)CCC(C)(C)c2cc([C@@H](O)C(=O)Nc3ccc(C(=O)O)cc3F)ccc21`, the Potency is 13.5 µM (active).
Still for that read-out and setting: with `CN1CCC(c2c[nH]c3ccc(NC(=O)c4ccc(F)cc4)cc23)CC1` the entry was “inactive”.
In the case of `CCC(CC)n1ccc2c(C(=O)NCc3c(C)cc(C)[nH]c3=O)cc(C#N)cc21`, the Potency was 4.77 µM (active).
On the same count and under the same terms, under `FC(F)(F)c1cc(C(F)(F)F)c2ccc3nc(-c4nnco4)cn3c2n1` stands “inactive”; under `COCCCNCC1COc2ccccc2O1` (configuration not stated), “inactive”.
The same measure, in the same setting: under `CC(=O)N1CCN(NC(=O)c2ccc(F)cc2)CC1` stands “inactive”; under `C[C@@H](Nc1cc(NS(=O)(=O)N2CCC2)nc(SCc2cccc(F)c2F)n1)[C@@H](O)CO`, “inactive”.
Still for that read-out and setting: under `O=C1N(CC2CCCCN2)CCN1c1ccccc1` (configuration not stated) stands “inactive”.
Turning to `Cc1[nH]cnc1C1CCN(c2nc3cccc4c3n2CCC4=O)CC1`, the Potency is 9.52 µM (active).
Still for that read-out and setting: under `CO[C@@H](Cc1ccc(OCCc2nc(-c3ccccc3)oc2C)c2ccsc12)C(=O)O` stands 26.8 µM (active); under `CC1(C)CC(=O)N(CCCCN2CCN(c3ncccn3)CC2)C(=O)C1`, “inactive”; under `COc1cc(NC(=O)c2ccccn2)ccc1Cl`, 23.9 µM (active).
Still for that read-out and setting: with `CC(C)Nc1cc(-c2c[nH]c(C(=O)N[C@H](CO)c3cccc(Cl)c3)c2)c(Cl)cn1` the figure was 4.77 µM (active).
The same measure, in the same setting: under `Cc1nn(C)c(COc2ccc(N3CCN(S(=O)(=O)N(C)C)CC3)cc2)c1-c1cccc2c(CCCOc3cccc4ccccc34)c(C(=O)O)n(CCN3CCOCC3)c12` stands 13.5 µM (active).
For `Cc1nc2c(-c3cnc(N)nc3)nc(N3CCOCC3)nc2n1C(C)C`, the Potency is 12 µM (active).
As to `CON(C)C(=O)N1N=C(c2cc(F)ccc2F)S[C@@]1(CCCN)c1ccccc1`, the Potency was 3.01 µM (active).
Still for that read-out and setting: with `CNC(=O)O[C@H]1COc2ccc(N3CCN(C4COC4)CC3)cc2[C@@H]1NC(=O)c1ccc(F)cc1` the entry was “inactive”; with `O=C(COc1ccc(Cl)cc1)NC1CCC(NC(=O)COc2ccc(Cl)cc2)CC1` (configuration not stated), “inactive”; with `C[C@H]1CN(C[C@H](Cc2ccccc2)C(=O)NCC(=O)O)CC[C@@]1(C)c1cccc(O)c1`, “inactive”.
On the same count and under the same terms, under `CCCCNC(=O)[C@@H]1Cc2ccccc2N1C(=O)[C@@H](N)CC` stands “inactive”; under `COc1ccc(C)c2sc(NC(=O)c3ccncc3)nc12`, 0.849 µM (active).
